# Data published in PubChem BioAssay (EPA / NIEHS).
# “And” between values parts separate entries of the source, which are not always exact repeats. Equal values may be shown once. Where a structure was tested more than once in an assay, its records may differ in their call. The source made the active and inactive calls. The calls were made as follows: active = hit-call score of the fitted dose curve at least 0.9, where 1 is the maximum; inactive = score below 0.9.
# Tests used:
# [1] = APR_HepG2_P-H2AX_72hr: Apredica 72-hour HepG2 Assay for H2AX Phosphorylation (AID 2282916); settings: imaging, actives raise or lower the signal;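 also: phospho-histone H2A.x immunostain intensity per cell marking DNA damage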
# Outline: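 Following 72 hr treatment with 0.39–200 uM compound, HepG2 cells were formaldehyde-fixed, permeabilized and stained for phospho-H2A.x; signal was measured by high-content imaging and fitted bidirectionally against DMSO controls.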
# [2] = APR_HepG2_MitoMembPot_72hr: Apredica 72-hour HepG2 Assay for Mitochondrial Membrane Potential (AID 2282917); settings: imaging, actives raise or lower the signal
# Outline: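 Membrane potential read by MitoTracker Red CMXRos (250 nM, 30 min, pre-fixation) fluorescence imaging of HepG2 after 72 hr exposure. Ten concentrations, 0.39–200 uM, duplicate wells, 0.5% DMSO; fitted in both directions against DMSO baseline.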
# [3] = APR_HepG2_MitoticArrest_72hr: Apredica 72-hour HepG2 Assay for Mitotic Arrest (AID 2282918); settings: high-content imaging, actives raise or lower the signal
# Outline: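 HepG2, 72 hr exposure, 0.39–200 uM in duplicate, 0.5% v/v DMSO final. Formaldehyde-fixed, Triton-permeabilized, anti-phospho-histone H3/FITC plus Hoechst. ArrayScan imaging at 20x; curves fit bidirectionally against DMSO baseline.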
# [4] = APR_HepG2_MicrotubuleCSK_72hr: Apredica 72-hour HepG2 Assay for Microtubule CSK Stabilty (AID 2282919); settings: HepG2 microtubule cytoskeleton, high-content imaging, actives raise or lower the signal
# Outline: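 Read-out is tubulin fluorescence intensity from high-content imaging of HepG2 cells, with nuclei identified by Hoechst 33342. Treatment lasts 72 h at 0.39–200 uM, and curves are fitted bidirectionally against the DMSO negative control.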
# [5] = APR_HepG2_P-H2AX_24hr: Apredica 24-hour HepG2 Assay for H2AX Phosphorylation (AID 2282920); settings: high-content imaging, actives raise or lower the signal
# Outline: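 HCS fluorescence imaging of phospho-H2A.x immunostain (with Hoechst 33342 nuclear counterstain) in HepG2 after 24 hr compound exposure; 10 concentrations, 0.39–200 uM, duplicate wells, 0.5% v/v DMSO. Gain or loss of signal fitted relative to DMSO baseline.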
# [6] = APR_HepG2_StressKinase_72hr: Apredica 72-hour HepG2 Assay for Stress Kinase (AID 2282921); settings: HepG2 stress kinase (phospho-c-Jun) imaging, actives raise or lower the signal
# Outline: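 Fluorescence intensity of Cy3-tagged anti-phospho-c-Jun antibody, quantified per cell from Hoechst-defined nuclei across six images per well, served as the read-out following 72 h exposure (0.39–200 uM, 0.5% v/v DMSO).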
# [7] = APR_HepG2_StressKinase_24hr: Apredica 24-hour HepG2 Assay for Stress Kinase (AID 2282922); settings: HepG2 stress kinase (phospho-c-Jun) imaging, actives raise or lower the signal
# Outline: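 HepG2, 24 hr dosing, 0.39–200 uM in duplicate, 0.5% DMSO; formaldehyde fix (3.7%), 0.5% Triton X-100; anti-phospho-c-Jun + Cy3 secondary, Hoechst counterstain; ArrayScan imaging; bidirectional curve fit vs DMSO baseline.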
# [8] = APR_HepG2_p53Act_72hr: Apredica 72-hour HepG2 Assay for p53 Activation (AID 2282923); settings: high-content imaging, actives raise or lower the signal;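 also: average cellular p53 protein immunofluorescence intensity in HepG2 cells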
# Outline: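 HepG2 monolayers receive test compounds in duplicate at ten concentrations (0.39 through 200 uM) for 72 hr. They are then formaldehyde-fixed, antibody-labelled for p53, Hoechst-stained and imaged, with activity fitted bidirectionally versus DMSO.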
# [9] = APR_HepG2_MitoMass_72hr: Apredica 72-hour HepG2 Assay for Mitochondrial Mass (AID 2282924); settings: high-content imaging, actives raise or lower the signal;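 also: MitoTracker Red CMXRos stain intensity per cell imaged as mitochondrial mass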
# Outline: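 HepG2, 72 hr cmpd, 10 conc 0.39–200 uM in dup, DMSO 0.5% v/v. MitoTracker Red CMXRos 250 nM 30 min pre-fix; formaldehyde 3.7% fix 30 min RT. HCS imaging, gain/loss fit vs DMSO.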
# [10] = APR_HepG2_NuclearSize_72hr: Apredica 72-hour HepG2 Assay for Nuclear Size (AID 2282925); settings: high-content imaging, actives raise or lower the signal
# Outline: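 HepG2; cpd 0.39–200 uM, 10 conc, duplicate; 72 h; DMSO 0.5% v/v; fix 3.7% formaldehyde 30 min RT; Triton permeabilization; Hoechst 2 ug/mL; HCS imaging 20x; nuclear diameter; gain/loss fit vs DMSO.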
# [11] = ATG_CRE_CIS: Attagene CIS-FACTORIAL HepG2 Assay for human cAMP Responsive Element (CRE) binding protein 3 (AID 2282926); settings: HepG2 CRE cis-reporter, Attagene multiplexed mRNA; actives raise or lower the signal
# Outline: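 Endogenous CRE-binding activity in HepG2 is reported through a cis-regulated transfected reporter. Following a day of exposure, mRNA levels are determined by reverse transcription PCR and fluorescent fragment analysis; fits run in both directions versus DMSO.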
# [12] = target: CCAAT/enhancer-binding protein beta (Homo sapiens) (UniProt P17676); assay: ATG_C_EBP_CIS: Attagene CIS-FACTORIAL HepG2 Assay for human CCAAT/Enhancer Binding Protein (C/EBP) beta (AID 2282927); settings: HepG2 Attagene cis-factorial transcription factor reporter; actives raise or lower the signal
# Outline: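 Changes in reporter mRNA, rather than exogenous chimeric receptor activity, reflect native C/EBP signalling in transfected HepG2 cells dosed for 24 h; transcripts are detected by RT-PCR and capillary electrophoresis.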
# [13] = ATG_CMV_CIS: Attagene CIS-FACTORIAL HepG2 Assay for human CMV (Internal Marker) (AID 2282928); settings: HepG2 CMV promoter reporter, transcription factor profiling; actives raise or lower the signal;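 also: endpoint acts as a background internal control marker rather than a target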
# Outline: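 CMV internal-marker background readout in transiently transfected HepG2 cells bearing cis-regulated reporter units. Reporter mRNA is measured 24 h after dosing by RT-PCR and capillary electrophoresis, with bidirectional fitting against DMSO.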
# [14] = ATG_DR4_LXR_CIS: Attagene CIS-FACTORIAL HepG2 Assay for human Liver X Receptor (LXR), DR4 submotif (AID 2282929); settings: HepG2 Attagene DR4 cis-reporter, mRNA transcription; actives raise or lower the signal
# Outline: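 Measures endogenous transcription factor activity via a DR4-driven reporter transcript in human HepG2 cells. Compounds incubated 24 h; mRNA quantified by RT-PCR and capillary electrophoresis, analysed as gain or loss of signal versus DMSO.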
# [15] = target: Aryl hydrocarbon receptor (Homo sapiens) (UniProt P35869); assay: ATG_Ahr_CIS: Attagene CIS-FACTORIAL HepG2 Assay for human Aryl Hydrocarbon Receptor (Ahr) (AID 2282930); settings: HepG2 AhR cis-factorial reporter transcription; actives raise or lower the signal
# Outline: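 HepG2, transient MRTU (cis) transfection, 24 h exposure. RNA → cDNA → PCR → 6-FAM primer extension → HpaI 2 h 37 C → CE. Fit: bidirectional, DMSO baseline.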
# [16] = ATG_AP_1_CIS: Attagene CIS-FACTORIAL HepG2 Assay for human Activator Protein 1 (AP-1) (AID 2282931); settings: HepG2 Attagene cis-factorial AP-1 reporter mRNA; actives raise or lower the signal
# Outline: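 Bidirectional concentration-response fitting against DMSO controls. Underlying signal: reporter mRNA from cis-promoter constructs in transiently transfected HepG2, measured after 24 h by RT-PCR and capillary electrophoresis.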
# [17] = ATG_AP_2_CIS: Attagene CIS-FACTORIAL HepG2 Assay for human Activator Protein 2 (AP-2) (AID 2282932); settings: HepG2 AP-2 cis-reporter, Attagene transcription factor profiling; actives raise or lower the signal
# Outline: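 Step one: transient transfection of HepG2 with reporter transcription units. Step two: 24 h chemical exposure. Step three: RNA extraction, RT-PCR, labelled fragment analysis by capillary electrophoresis; DMSO serves as baseline.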
# [18] = ATG_BRE_CIS: Attagene CIS-FACTORIAL HepG2 Assay for human Bone Morphogenetic Protein (BMP) Response Element (BRE) (AID 2282933); settings: HepG2 BMP response element reporter, Attagene transcription factor profiling; actives raise or lower the signal
# Outline: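 After a 24 h chemical treatment, transiently transfected HepG2 cells were lysed for RNA; reporter transcripts were quantified by fluorescent RT-PCR and capillary electrophoresis, normalised to DMSO.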
# [19] = target: Retinoic acid receptor alpha (Homo sapiens) (UniProt P10276); assay: ATG_DR5_RAR_CIS: Attagene CIS-FACTORIAL HepG2 Assay for human Retinoic Acid Receptor Alpha (RARE), DR5 submotif (AID 2282934); settings: HepG2 Attagene cis-factorial RARE DR5 reporter, mRNA; actives raise or lower the signal;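 as to AC50: reporter responds to endogenous RAR alpha beta and gamma in HepG2 not RARA alone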
# Outline: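 HepG2, transient cis-reporter transfection, 24 h exposure. mRNA readout: RT-PCR, FAM label, HpaI cut, capillary electrophoresis. DMSO baseline, gain/loss fitting.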
# [20] = target: Transcription factor E2F1 (Homo sapiens) (UniProt Q01094); assay: ATG_E2F_CIS: Attagene CIS-FACTORIAL HepG2 Assay for human E2F Transcription Factor 1 (AID 2282935); settings: HepG2 Attagene cis-reporter, E2F reporter RNA transcripts; actives raise or lower the signal
# Outline: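 Total RNA from 24 h-treated, reporter-transfected HepG2 cells undergoes DNase I treatment, oligo(dT) reverse transcription, PCR and 6-FAM primer extension before capillary electrophoresis.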
# Chain of Aryl hydrocarbon receptor (Homo sapiens) (P35869 whole entry, looked up): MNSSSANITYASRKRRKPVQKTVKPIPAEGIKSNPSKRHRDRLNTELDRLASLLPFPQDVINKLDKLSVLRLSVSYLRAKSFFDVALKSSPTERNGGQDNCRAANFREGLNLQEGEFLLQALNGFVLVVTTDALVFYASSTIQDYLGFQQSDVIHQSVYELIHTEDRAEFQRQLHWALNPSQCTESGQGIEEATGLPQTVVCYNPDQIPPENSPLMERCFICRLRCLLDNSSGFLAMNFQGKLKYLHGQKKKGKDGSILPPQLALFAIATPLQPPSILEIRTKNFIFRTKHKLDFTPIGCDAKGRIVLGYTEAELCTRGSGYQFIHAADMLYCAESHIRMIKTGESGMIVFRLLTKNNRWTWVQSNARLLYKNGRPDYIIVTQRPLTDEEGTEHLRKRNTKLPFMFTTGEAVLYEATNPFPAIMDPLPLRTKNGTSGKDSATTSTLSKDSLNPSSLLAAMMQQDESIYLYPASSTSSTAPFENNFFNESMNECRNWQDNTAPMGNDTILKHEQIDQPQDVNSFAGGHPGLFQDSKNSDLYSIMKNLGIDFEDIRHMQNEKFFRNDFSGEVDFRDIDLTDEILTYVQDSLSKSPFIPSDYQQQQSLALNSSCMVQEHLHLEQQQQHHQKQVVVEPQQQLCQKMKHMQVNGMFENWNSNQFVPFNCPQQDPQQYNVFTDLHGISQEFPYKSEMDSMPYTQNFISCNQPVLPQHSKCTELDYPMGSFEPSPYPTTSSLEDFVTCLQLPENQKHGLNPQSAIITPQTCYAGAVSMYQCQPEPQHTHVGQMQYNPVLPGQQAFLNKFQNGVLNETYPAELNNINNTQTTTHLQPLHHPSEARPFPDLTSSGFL
# Chain of Transcription factor E2F1 (Homo sapiens) (Q01094 whole entry, looked up): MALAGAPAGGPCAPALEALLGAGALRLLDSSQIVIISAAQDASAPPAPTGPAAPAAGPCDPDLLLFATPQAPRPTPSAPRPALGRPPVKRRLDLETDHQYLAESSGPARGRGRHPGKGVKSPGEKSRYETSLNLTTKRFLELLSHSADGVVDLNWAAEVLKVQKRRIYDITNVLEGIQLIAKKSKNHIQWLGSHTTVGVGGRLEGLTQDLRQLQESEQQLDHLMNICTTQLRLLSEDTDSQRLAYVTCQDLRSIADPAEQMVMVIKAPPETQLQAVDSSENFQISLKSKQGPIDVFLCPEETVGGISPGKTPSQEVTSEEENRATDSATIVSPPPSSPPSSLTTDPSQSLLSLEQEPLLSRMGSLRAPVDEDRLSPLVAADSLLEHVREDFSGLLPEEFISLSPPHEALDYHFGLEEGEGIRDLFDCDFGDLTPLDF
# Chain of CCAAT/enhancer-binding protein beta (Homo sapiens) (P17676 whole entry, looked up): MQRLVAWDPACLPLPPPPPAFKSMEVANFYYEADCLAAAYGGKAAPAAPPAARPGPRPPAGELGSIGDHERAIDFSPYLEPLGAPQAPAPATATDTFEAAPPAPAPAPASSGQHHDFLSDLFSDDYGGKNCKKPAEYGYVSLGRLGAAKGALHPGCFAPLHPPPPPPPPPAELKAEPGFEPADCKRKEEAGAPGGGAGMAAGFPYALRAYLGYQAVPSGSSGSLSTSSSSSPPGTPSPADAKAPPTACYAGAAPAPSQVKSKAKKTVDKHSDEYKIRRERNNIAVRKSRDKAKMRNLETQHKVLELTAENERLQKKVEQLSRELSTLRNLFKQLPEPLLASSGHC
# Chain of Retinoic acid receptor alpha (Homo sapiens) (P10276 whole entry, looked up): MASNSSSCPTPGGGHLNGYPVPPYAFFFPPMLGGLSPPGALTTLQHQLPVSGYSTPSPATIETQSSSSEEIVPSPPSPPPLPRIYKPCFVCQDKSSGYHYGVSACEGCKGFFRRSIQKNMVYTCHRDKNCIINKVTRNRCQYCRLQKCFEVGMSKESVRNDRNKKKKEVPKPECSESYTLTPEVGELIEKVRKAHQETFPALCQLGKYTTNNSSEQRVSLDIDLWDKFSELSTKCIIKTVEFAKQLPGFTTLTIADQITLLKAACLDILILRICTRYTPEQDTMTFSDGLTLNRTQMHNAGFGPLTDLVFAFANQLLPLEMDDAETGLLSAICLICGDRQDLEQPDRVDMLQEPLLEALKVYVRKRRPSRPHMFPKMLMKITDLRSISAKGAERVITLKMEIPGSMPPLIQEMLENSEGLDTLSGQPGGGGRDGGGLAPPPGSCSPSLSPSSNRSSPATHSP
smiles,measurement,setting,value
CCC(C)c1cc([N+](=O)[O-])cc([N+](=O)[O-])c1O (configuration not stated),AC50,[1],69.7 µM (active)
same,AC50,[2],111 µM (active)
same,outcome,[3],inactive
same,outcome,[4],inactive
same,AC50,[5],67.4 µM (active)
same,outcome,[6],inactive
same,outcome,[7],inactive
same,outcome,[8],inactive
same,AC50,[9],72.3 µM (active)
same,outcome,[10],inactive
same,AC50,[11],14 µM (active)
same,AC50,[12],12.5 µM (active)
same,AC50,[13],19.6 µM (active)
same,outcome,[14],inactive
same,outcome,[15],inactive
same,AC50,[16],10.6 µM (active)
same,outcome,[17],inactive
same,AC50,[18],11.8 µM (active)
same,AC50,[19],13.2 µM (active)
same,outcome,[20],inactive
Cc1ccccc1[N+](=O)[O-],outcome,[1],inactive
same,outcome,[2],inactive
same,outcome,[3],inactive
same,outcome,[4],inactive
same,outcome,[5],inactive
same,outcome,[6],inactive
same,outcome,[7],inactive
same,outcome,[8],inactive
same,outcome,[9],inactive
same,outcome,[11],inactive
same,outcome,[12],inactive
same,outcome,[13],inactive
same,outcome,[14],inactive
same,outcome,[15],inactive
same,outcome,[16],inactive
same,outcome,[17],inactive
same,outcome,[18],inactive
same,outcome,[19],inactive
same,outcome,[20],inactive
Nn1cnnc1,outcome,[1],inactive
same,outcome,[2],inactive
same,outcome,[3],inactive
same,outcome,[4],inactive
same,outcome,[5],inactive
same,outcome,[6],inactive
same,outcome,[7],inactive
same,outcome,[8],inactive
same,outcome,[9],inactive
same,outcome,[11],inactive
same,outcome,[12],inactive
same,outcome,[13],inactive
same,outcome,[14],inactive
same,outcome,[15],inactive
same,outcome,[16],inactive
same,outcome,[17],inactive
same,outcome,[18],inactive
same,outcome,[19],inactive
same,outcome,[20],inactive
C[C@]12CCC(=O)C=C1CC[C@@H]1[C@@H]2CC[C@@]2(C)[C@H]1CC[C@]2(C)O,outcome,[1],inactive
same,outcome,[2],inactive
same,outcome,[3],inactive
same,outcome,[4],inactive
same,outcome,[5],inactive
same,outcome,[6],inactive
same,outcome,[7],inactive
same,outcome,[8],inactive
same,outcome,[9],inactive
same,outcome,[10],inactive
same,outcome,[11],inactive
same,outcome,[12],inactive
same,outcome,[13],inactive
same,AC50,[14],163 µM (active)
same,outcome,[14],inactive
same,outcome,[15],inactive
same,AC50,[16],114 µM (active)
same,outcome,[16],inactive
same,AC50,[17],33.9 µM (active)
same,outcome,[17],inactive
same,AC50,[18],91.5 µM (active) and 64 µM (active)
same,outcome,[18],inactive
same,outcome,[19],inactive
same,outcome,[20],inactive
ClC1=C(Cl)[C@]2(Cl)[C@@H]3[C@@H](Cl)[C@H]4O[C@H]4[C@@H]3C1(Cl)C2(Cl)Cl,AC50,[1],48.2 µM (active)
same,outcome,[2],inactive
same,AC50,[3],51.6 µM (active)
same,outcome,[4],inactive
same,AC50,[5],62.3 µM (active)
same,outcome,[6],inactive
same,outcome,[7],inactive
same,AC50,[8],54.5 µM (active)
same,outcome,[9],inactive
same,outcome,[10],inactive
same,outcome,[11],inactive
same,outcome,[12],inactive
same,AC50,[13],33.7 µM (active)
same,AC50,[14],8.22 µM (active)
same,outcome,[15],inactive
same,AC50,[16],35.9 µM (active)
same,outcome,[17],inactive
same,outcome,[18],inactive
same,AC50,[19],3.4 µM (active)
same,outcome,[20],inactive
CCOP(=S)(OCC)SCSC(C)(C)C,outcome,[1],inactive
same,outcome,[2],inactive
same,outcome,[3],inactive
same,outcome,[4],inactive
same,outcome,[5],inactive
same,outcome,[6],inactive
same,outcome,[7],inactive
same,outcome,[8],inactive
same,outcome,[9],inactive
same,outcome,[10],inactive
same,outcome,[11],inactive
same,outcome,[12],inactive
same,outcome,[13],inactive
same,AC50,[14],10.6 µM (active)
same,outcome,[14],inactive
same,AC50,[15],78.2 µM (active)
same,outcome,[15],inactive
same,outcome,[17],inactive
same,outcome,[18],inactive
same,outcome,[20],inactive
